The structures appear in SMILES notation. A number with no mark means an inactive call. No rule for the calls is given here. A value given as a limit tells only on which side of the number the result lay.
Potency is read from the fitted curve at half-maximal effect.

This test concerns HIV-1 nucleocapsid protein NCp7 (binding to TG oligonucleotide). The experiment in a line: HIV Nucleocapsid (AID 346).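 Also: potency is for inhibitors that block NC binding and lower polarization.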 Particulars: HIV-1 NC / fluorescein-TGTGTGTG probe, fluorescence polarization. A digest of the protocol: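 HIV-1 NC (100 nM) binding to fluorescein-labelled ssDNA TG4xF (10 nM) in Hepes pH 7.5, 250mM NaCl, 1uM ZnCl2, TCEP and 2-mercaptoethanol; compounds pin-transferred, 1 hr room temperature, fluorescence polarization read on CCD imager.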
For `O=C(Nc1ccccc1)N1CCC2(CC1)CCN(C(=O)c1csnn1)CC2`, the Potency is above 20 µM.
For `CCNc1ncc2ncc(=O)n(Cc3ccc(F)cc3)c2n1`, the Potency was above 20 µM.
As for `O=c1c(-c2ccc(F)cc2)nc2cnc(N3CCOCC3)nc2n1CCc1ccccc1`, the Potency is above 20 µM.
`N#CCCn1c(=O)c(-c2ccc(Cl)cc2)nc2cnc(Nc3ccccc3)nc21`: the Potency is above 20 µM.
Take `CN(C)C(=O)c1ccc(-c2ccc3ncnc(NC4CC4)c3c2)cc1`: the Potency was above 20 µM.
As for `O=c1cnc2cnc(N3CCOCC3)nc2n1C[C@H]1CCCO1`, the figure is above 20 µM; as for `Cn1c(=O)c(-c2ccccc2)nc2cnc(Nc3ccccc3)nc21`, above 4 µM; as for `COc1cccc(-c2ccc3ncnc(NCc4cccs4)c3c2)c1`, above 20 µM.
In the case of `COCCn1c(=O)c(-c2cc(F)cc(F)c2)nc2cnc(N3CCOCC3)nc21`, the Potency is above 20 µM.
In the case of `COc1cccc(-c2nc(NCCN3CCOCC3)c3ccccc3n2)c1`, the Potency is above 20 µM.
As for `c1cncc(-c2cc(-n3ccnc3)ncn2)c1`, the Potency is above 20 µM.
Regarding `N#Cc1cccc(-c2ccc3ncnc(N4CCNCC4)c3c2)c1`, the Potency is above 20 µM.
Take `COc1ccc(NC(=O)N2CCC3(CC2)CCN(C(=O)c2cc(C(F)(F)F)cc(C(F)(F)F)c2)CC3)cc1`: the Potency is above 20 µM.
On to `N#Cc1cccc(-c2nc(NCCN3CCOCC3)c3ccccc3n2)c1`, for which the Potency is above 20 µM.
Consider `c1csc(CNc2cc(-c3ccoc3)ncn2)c1`, for which the Potency was above 20 µM.
Turning to `COc1ccccc1CNc1ccnc(-c2c(C)noc2C)n1`, the Potency was above 20 µM.
Turning to `CN1CCC2(CC1)CCN(C(=O)c1cc(C(F)(F)F)cc(C(F)(F)F)c1)CC2`, the Potency was above 20 µM.
As to `COc1ccccc1CN1CC[C@@]2(CCCN(C(C)=O)C2)C1`, the Potency was above 20 µM.
`COc1ccc2[nH]cc(CCNc3ncncc3-c3ccccc3C)c2c1`: the Potency is above 20 µM.
With `CNc1ncncc1-c1ccccc1OC`, the Potency is above 20 µM.
With `CN(C)C(=O)c1ccc(-c2cc(NCc3ccccc3)ncn2)cc1`, the Potency is above 20 µM.
As for `O=c1c(-c2cccc(Cl)c2)nc2cncnc2n1Cc1ccccc1Cl`, the figure is above 20 µM; as for `COCCNc1ncnc2ccc(-c3c(C)noc3C)cc12`, above 20 µM; as for `COc1ccccc1CN1CCCC2(CCN(C(=O)c3c(C)noc3C)CC2)C1`, above 20 µM.
For `Cc1cnc(CNc2cc(-c3cccnc3)ncn2)cn1`, the Potency was above 20 µM.
As for `CC(C)NC(=O)N1CC[C@@]2(CCCN(C(=O)c3ccncc3)C2)C1`, the figure is above 20 µM; as for `COCCn1c(=O)c(-c2ccc(Cl)cc2)nc2cnc(N3CCOCC3)nc21`, above 20 µM.
For the molecule `COCCn1c(=O)c(-c2ccc(Cl)cc2)nc2cnc(Oc3ccccc3)nc21`, the Potency was above 20 µM.
Consider `COc1ccc(C(=O)N2CCC[C@@]3(CCN(c4cccc(-c5ccccc5)c4)C3)C2)cc1`, for which the Potency was above 20 µM.
As to `Cn1cccc1C(=O)N1CCC2(CCN(Cc3ccncc3)CC2)CC1`, the Potency was above 20 µM.
Take `COc1ccc(Oc2ncc3ncc(=O)n(Cc4ccc(F)cc4)c3n2)cc1`: the Potency was above 20 µM.
Turning to `COCCn1c(=O)c(-c2ccc(F)cc2)nc2cnc(N3CCOCC3)nc21`, the Potency is above 20 µM.
Consider `COc1cccc(Cn2c(=O)c(C)nc3cnc(Nc4ccccc4)nc32)c1`, for which the Potency is above 4 µM.
As for `Cc1noc(C)c1-c1nccc(N2CCOCC2)n1`, the Potency is above 20 µM.
As for `O=C(Nc1ccccc1)N1CCCC2(CCN(C(=O)c3csnn3)CC2)C1`, the figure is above 20 µM; as for `O=c1c(-c2ccc(Cl)cc2)nc2cnc(N3CCNCC3)nc2n1Cc1ccc(F)cc1`, above 20 µM.
As for `COc1ccccc1CCn1c(=O)c(CCc2ccccc2)nc2cncnc21`, the figure is above 20 µM; as for `COc1ccccc1-c1ccc2ncnc(NCc3ccccc3)c2c1`, above 20 µM; as for `COc1ccc(-n2c(=O)c(-c3cccs3)nc3cnc(Oc4ccccc4)nc32)cc1`, above 4 µM.
Turning to `CCNc1ncc2nc(-c3ccccc3)c(=O)n(C3CC3)c2n1`, the Potency was above 20 µM.
